{"source": "PubChem BioAssay (NCI)", "note": "This is part of a sample that, as a whole, favours compounds with a hit. Of some 83,000 tested, about 20% had one in any assay.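 For each line, cells grew in 96-well plates with the test compound present at a single concentration for 48 hours.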 A number with no mark means an inactive call. Calls of active or inactive are those of the source. The calls were made as follows: active = growth percent below 10; inactive = the rest."}
{"tested_on": "HL-60(TB) leukemia", "experiment": "NCI-60 one-dose screen, 48 h (100 = growth as untreated, 0 = no growth, -100 = all killed)", "conditions": "10 µM unless noted"}
{"smiles": "O=[N+]([O-])c1cccc(/C=N/NC(=S)NC23CC4CC(CC(C4)C2)C3)c1", "growth": "101%"}
{"smiles": "Cc1nn(-c2nc(-c3cc4ccccc4oc3=O)cs2)c(C)c1N=Nc1ccccc1", "growth": "101%"}
{"smiles": "COC(=O)c1c2c(c(C)[n+]([O-])c1C)C(=O)C(NCc1ccc(F)c(F)c1)=CC2=O", "growth": "-23.6% (active)"}
{"smiles": "COc1ccc(OC)c(NC2=C(SCCc3ccccc3)C(=O)c3ccccc3C2=O)c1", "growth": "93.4%"}
{"smiles": "Cc1cnc(C(=O)Nc2nc3ccc(S(=O)(=O)Nc4ccc(C(C)(C)C)cc4)cc3[nH]2)cn1", "growth": "-18.2% (active)"}
{"smiles": "O=C1OCCCCCCCCCC#Cc2ccccc21", "growth": "88.7%"}
{"smiles": "O=C(Nc1ccc(Cl)cc1F)c1cc(Cl)ccc1O", "growth": "-48% (active)"}
{"smiles": "CCOC(=O)c1sc(-c2ccc(OS(=O)(=O)c3ccccc3[N+](=O)[O-])c(C=O)c2)nc1C", "growth": "73.3%"}
{"smiles": "COC(=O)C1(C)COP(=O)(Nc2ccc(OC)cc2)OC1", "note": "(stereo not given)", "growth": "94.7%"}
{"smiles": "CCOC(=O)c1c[nH][nH]c1=O", "growth": "110%"}
{"smiles": "COc1ccc(-c2nc(-c3nc4ccc(OC)cc4[nH]3)c3ccccn23)cc1", "growth": "52.1%"}
{"smiles": "CCNC(=O)Oc1ccc(/C(=C(/CC)Cc2ccccc2)c2ccc(OCCN3CCCC3)cc2)cc1", "growth": "69.2%"}
{"smiles": "CC(NC(=O)Oc1cccc2ccccc12)c1ccccc1", "note": "(stereo not given)", "growth": "44.8%"}
{"smiles": "N#Cc1c(-c2ccccc2)cc(-c2ccccc2)n(CCCCC(=O)NO)c1=O", "growth": "11%"}
{"smiles": "CCN(CC)c1ccc(/C=C\\c2cc(C)c3cc(C)ccc3n2)cc1", "growth": "21.5%"}
